Shown are actives, neighbours in structure and some others; about 5.4% of the full set was active somewhere.
Calb FLC = affects C. albicans growth with fluconazole; C. albicans CaCi-2 (fluconazole-resistant clinical isolate) + fluconazole, Alamar Blue growth, 48 h; growth inhibition, % (concentration not given with the values); 0.57% of 300,000 active; AID 1979;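 active = growth inhibition above about 58% in most replicates, limit read from the data, passing the limit was not always enough; inconclusive = exactly half the replicates above a set limit; inactive = most replicates below a set limit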;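 note: all wells also contain fluconazole at 8 µg/ml as a sub-toxic cotreatment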
MPTP block = inhibitors of mitochondrial permeability transition pore; inhibition, % at 10 µM; AID 602449; isolated mouse mitochondria, Ca2+ swelling absorbance, 30 min; 1.4% of 360,000 active;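 active = inhibition of 50% or more, scaled per plate between neutral and stimulator controls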
SKKanGAS inh = inhibitors of SKKanGAS S. pyogenes growth in kanamycin (SK-promoter or general growth effect); BacTiter-Glo, 6 h; inhibition, % at 7.5 µM; 1.3% of 300,000 active; AID 1662;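 active = mean replicate score, as percent of positive control median, at least 50; inconclusive = mean below 50 but one replicate at or above 50; inactive = mean and every replicate below 50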;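 note: strain carries kanamycin resistance gene driven by streptokinase promoter and grows in 40 µg/ml kanamycin; loss of luminescence reflects streptokinase promoter inhibition or plain growth inhibition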
CSC inhib = cancer stem cell inhibition; cancer stem cell-like cells viability, luminescence; 1.1% of 300,000 active; AID 2717; inhibition, % at 7.5 µM; in the data active = inhibition above about 75%; inconclusive = no clear call, values can overlap the other calls; tested in HMLE shEcad cells
Mdm2 MdmX PPI = human Mdm2/MdmX binding inhibition | O15151+Q00987 | AID 485346 | inhibition, % at 8 µM | 3% of 330,000 active | SaOS-2 split-luciferase Mdm2/MdmX complementation, luminescence;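 active = inhibition of at least 50% at 8 µM in the primary screen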
Beta cell apopt = blocks beta cell apoptosis; INS-1E cytokine-induced death, ATP luminescence, 48 h; percent of positive-control rescue, neutral wells zero; protection from apoptosis, % (concentration not given with the values); 0.8% of 300,000 active;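 active = Every replicate reaches about 75%, or at least half do and their mean reaches it too, limit read from the data; inconclusive = At least half of replicates reach the limit but their mean does not; inactive = Under half of replicates reach the limit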;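 note: higher means more ATP so stronger rescue from cytokine killing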
Mdm2 MdmX conf = confirmation of human Mdm2/MdmX interaction inhibitors; shares compounds with Mdm2 MdmX PPI; Mdm2-MdmX binding, luminescent assay; inhibition, % at 8 µM; 55% of 10,000 active; AID 489028; in the data active = inhibition above about 40%
Full FLuc ctr = inhibits full-length luciferase, flagging false Mdm2/MdmX hits | AID 504607 | SaOS-2 full-length luciferase counterscreen, luminescence | 77% of 6,200 active | inhibition, % at 8 µM | shares compounds with Mdm2 MdmX PPI;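 active = mean inhibition at 8 µM reaching about 37%, which flags the compound as non-specific, limit read from the data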;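 note: p53-null SaOS-2 cells with luciferase driven by a doxycycline-inducible promoter; compound on cells about two nights before reading with doxycycline added after day one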
Of the large screens only hits and unclear results are named; the others gave an inactive call (follow-up assays come after a bar, where shown).

CCOC(=O)[C@H]1[C@H]2COc3ccccc3[C@@H]2N2C(=O)c3ccc(Cl)cc3NC(=O)[C@@]12C	none (no result: Calb FLC, SKKanGAS inh)
COc1c(/C=N/Nc2ccc([N+](=O)[O-])cc2[N+](=O)[O-])c(C)nn1-c1ccccc1	Mdm2 MdmX PPI 54 | Mdm2 MdmX conf inactive
Cc1ccc(NC2=NC(c3ccccc3)n3c(nc(C)cc3=O)N2)c(C)c1 (configuration not stated)	none
CCOC(=O)N1CCN(C(=O)c2ccc(Cn3c(=S)[nH]c4ccc(Br)cc4c3=O)cc2)CC1	Mdm2 MdmX PPI 55.2 | Mdm2 MdmX conf inactive
C=CC(=O)Nc1cccc(Oc2ccnc(Nc3ccc(N4CCN(C)CC4)cc3)n2)c1	none (no result: Calb FLC, SKKanGAS inh, CSC inhib, Mdm2 MdmX PPI, Beta cell apopt)
CC1CCCCN1C(=O)c1cc(S(=O)(=O)N2CCCCC2)c[nH]1 (configuration not stated)	none
C=C1c2ccccc2O[C@H](C(=O)OCC)[C@@H]1C1CCCCC1	none (no result: Calb FLC, SKKanGAS inh, CSC inhib, Beta cell apopt)
C=C1C(=O)[C@]23C[C@H]1CCC2[C@]1(C)C(=O)CC[C@@](C)(C(=O)O)C1C[C@@H]3O (some centres not stated)	none (no result: Calb FLC, SKKanGAS inh, CSC inhib, Mdm2 MdmX PPI, Beta cell apopt)
CN(C)CCCNC(=O)c1cc(C(=O)c2c(Cl)cccc2Cl)c[nH]1	none
CCc1cn([C@H]2C[C@H](O)[C@@H](CO)O2)c(=O)[nH]c1=O	none (no result: Calb FLC)
COC(=O)c1cccc(C23CC4(C2)[C@H](CN(Cc2ccc(C(F)(F)F)cc2)[C@@H]4c2ccccc2)C3c2ccc(C(F)(F)F)cc2)c1 (some centres not stated)	Mdm2 MdmX PPI 72.8 (no result: MPTP block) | Mdm2 MdmX conf 58.6 | Full FLuc ctr inactive
CCOC(=O)c1ccc(NC(=O)c2nc[nH]c2C(=O)N[C@H](C)c2ccccc2)cc1	SKKanGAS inh 78, Mdm2 MdmX PPI 60 | Mdm2 MdmX conf inactive
COc1ccccc1N1CC(C)(C)C(=O)N(C(=O)c2ccc(C)cc2)C1=S	none
O=C(Cn1c(COc2ccccc2)nc2ccccc21)Nc1cc(Cl)ccc1Cl	Mdm2 MdmX PPI 89.2 | Mdm2 MdmX conf 71.0 | Full FLuc ctr 104.1
COc1ccccc1C/C(N)=N/OC(=O)c1cccs1	Mdm2 MdmX PPI 51 (no result: CSC inhib, Beta cell apopt) | Mdm2 MdmX conf inactive
CC(C)(Oc1ccc(Cl)cc1)C(=O)NC1CCCCC1	none
COc1cc(/C=N/n2cnc3scc(-c4cccs4)c3c2=O)cc(OC)c1OC	Mdm2 MdmX PPI 61.3 | Mdm2 MdmX conf inactive
C/C(=N\NC(=O)c1c(Cl)c(C)nn1C)c1ccc(NC(=O)C2CCC2)cc1	Mdm2 MdmX PPI 56.0 | Mdm2 MdmX conf 75.1 | Full FLuc ctr 66.9
COC(=O)CN1C(=O)COc2ccc(S(=O)(=O)NCc3ccc(F)cc3)cc21	none
CCCCNC(=O)C(=O)N/N=C/c1ccc(OCC(=O)Nc2cccc(OC)c2)c(OC)c1	none (no result: CSC inhib)
COc1ccc(Nc2nc(N3CCCC3)nc3ccccc23)c(OC)c1	Mdm2 MdmX PPI 54.3 | Mdm2 MdmX conf inactive
N=c1c2ccccc2nc2n1CCCCCCCCCCC2	Mdm2 MdmX PPI 59, Beta cell apopt 97 | Mdm2 MdmX conf inactive
Cc1cc(=O)oc2cc(OCCSCCN3CCCC3)ccc12	none
CCn1c(Cc2ccccc2)nnc1SC(C)C(=O)NC1CC1 (configuration not stated)	none (no result: CSC inhib)
CC1C/C(=C/c2ccccn2)C(=O)/C(=C/c2ccccn2)C1 (configuration not stated)	Mdm2 MdmX PPI 98.5 | Mdm2 MdmX conf 100.2 | Full FLuc ctr 51.4
O=c1[nH]c(=O)n([C@H]2C[C@H](O)[C@@H](CO)O2)cc1C(F)(F)F	Mdm2 MdmX PPI 60 (no result: Calb FLC) | Mdm2 MdmX conf 52 | Full FLuc ctr 56
Cc1cccc(C(=O)Nc2nc(C)c(C(=O)Nc3ccc4c(c3)CCC4)s2)c1	Mdm2 MdmX PPI 58.1 (no result: CSC inhib, Beta cell apopt) | Mdm2 MdmX conf 43.4 | Full FLuc ctr 52.7
O=C(Nc1ccccc1)N1CCCN(c2c(Cl)cncc2Cl)CC1	none
c1ccc2c(Nc3nc(-c4ccncc4)nc4ccccc34)cccc2c1	CSC inhib inconclusive, Mdm2 MdmX PPI 62.3 | Mdm2 MdmX conf 59.3 | Full FLuc ctr 71.7
O=C(Nc1ccccc1)C1C(c2ccccc2)C1(Cl)Cl (configuration not stated)	none
